The values that follow come from PubChem BioAssay (Tox21).

Assay [1] is described as follows: qHTS assay to identify small molecule antagonists of the sonic hedgehog signaling (Shh) pathway (AID 1259369; calls by dose curve; also: nearly all actives have a fitted effect of over 45% in size; also: potency is read from the fitted curve at half-maximal effect). The procedure, abridged: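 3T3Gli1-Luc, conditioned-medium-stimulated, 24hr cpd, 37C/5% CO2; Gli1-driven firefly Luc luminescence after 30min RT with luciferase reagent. Cells plated 4hr before cpd.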
Background: In qHTS, concentration-response curves come from the screen itself.

Assay [2] has as its target Estrogen receptor beta (Homo sapiens) (UniProt Q92731). The experiment in a line: qHTS assay to identify small molecule agonists of the estrogen receptor beta (ER-beta) signaling pathway (AID 1259377; active = well fitted activation curve with a large enough effect in the signal ratio in the repeat runs, not every such curve was filed as active; the % refers to the signal ratio). The procedure, abridged:
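ER-beta-UAS-bla HEK293T (GripTite) cells carrying a UAS-driven beta-lactamase reporter, in medium with 2% charcoal-stripped FBS, were exposed to compounds for 16 hr at 37C; LiveBLAzer B/G FRET substrate was then added and fluorescence read after 2 hours at room temperature.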

For assay [3] the target is unchanged. The experiment in a line: qHTS assay to identify small molecule antagonists of the estrogen receptor beta (ER-beta) signaling pathway (AID 1259378; active = well fitted inhibition curve with a large enough effect in the signal ratio in the repeat runs, not every such curve was filed as active; the % refers to the signal ratio; also: potency is read from the fitted curve at half-maximal effect). The gist of the method:
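Antagonist mode: compounds added to beta-lactamase reporter HEK293T ER-beta-UAS cells stimulated with E2 (1nM final), 16 hr at 37C. LiveBLAzer B/G FRET substrate, 2 hours room temperature, fluorescence read-out.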

Assay [4] is described as follows: qHTS assay to identify small molecule agonists of the androgen receptor (AR) signaling pathway in the presence of an antagonist - cell viability counter screen (AID 1259379). Also: nearly all actives have a fitted effect of over 25% in size. Also: potency is read from the fitted curve at half-maximal effect. The procedure, abridged: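 Cells: MDA-kb2 (MMTV-luc, AR and GR elements), 3,000/well, 5 hr settle. Added: nilutamide 3.0uM final, then compounds (15 conc.). Incubation: 16 hr, 37C, no CO2. Read-out: CellTiter-Fluor, 1 hr, fluorescence.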

Assay [5] is described as follows: qHTS assay to identify small molecule agonists of the estrogen receptor beta (ER-beta) signaling pathway - cell viability counter screen (AID 1259380). Also: nearly all actives have a fitted effect of over 30% in size. The procedure, abridged:
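HEK293T ER-beta-UAS-bla; 2% CS-FBS; 6 hr pre-plate, 16 hr cpd at 37C/5% CO2; LiveBLAzer read first, then CellTiter-Glo 30 min RT, luminescence.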

Assay [6] can be described thus: qHTS assay to identify small molecule antagonists of the estrogen receptor beta (ER-beta) signaling pathway - cell viability counter screen (AID 1259382). Also: series mostly up to about 92 µM; nearly all actives have a fitted effect of over 55% in size. The gist of the method:
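Cells: ER-beta-UAS-bla HEK293T, 2,000/well, 2% CS-FBS, 6 hr settle. Cpd + E2 (1nM final), 16 hr, 37C/5% CO2. Bla FRET substrate 2 hr RT, then CellTiter-Glo 30 min RT, luminescence.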

In assay [7] the target is Estrogen receptor (Homo sapiens) (UniProt P03372). The experiment in a line: qHTS assay to identify small molecule agonists of the estrogen receptor alpha (ER-alpha) signaling pathway in the presence of an antagonist (AID 1259383; calls by dose curve; also: top concentration of the series differs between compounds; nearly all actives have a fitted effect of over 15% in size). The gist of the method: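 VM7Luc4E2, endog. ER-alpha + 4×ERE-luc; charcoal-stripped FBS, phenol red-free, 5 d; 24hr plating; +10.0nM ICI-182,780 (final); cpds 15 conc, 22hr, 37C/5% CO2; ONE-Glo luminescence.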
Estrogen receptor (Homo sapiens), sequence (P03372 whole entry, looked up): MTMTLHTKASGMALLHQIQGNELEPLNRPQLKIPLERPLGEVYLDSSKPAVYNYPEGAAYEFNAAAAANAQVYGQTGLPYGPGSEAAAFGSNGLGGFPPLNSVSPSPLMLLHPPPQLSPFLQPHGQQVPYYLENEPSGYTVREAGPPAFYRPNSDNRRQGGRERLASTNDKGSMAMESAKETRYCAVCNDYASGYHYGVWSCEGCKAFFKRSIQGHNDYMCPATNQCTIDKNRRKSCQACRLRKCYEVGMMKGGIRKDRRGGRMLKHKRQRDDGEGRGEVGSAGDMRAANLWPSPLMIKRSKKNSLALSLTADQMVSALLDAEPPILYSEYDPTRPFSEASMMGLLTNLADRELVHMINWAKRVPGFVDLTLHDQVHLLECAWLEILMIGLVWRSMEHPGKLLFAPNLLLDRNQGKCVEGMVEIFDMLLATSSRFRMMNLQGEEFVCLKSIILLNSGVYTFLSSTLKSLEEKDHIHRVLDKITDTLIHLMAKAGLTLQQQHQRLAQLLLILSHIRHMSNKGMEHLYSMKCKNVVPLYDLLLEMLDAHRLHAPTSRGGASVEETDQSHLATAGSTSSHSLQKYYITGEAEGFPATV

Assay [8] is described as follows: qHTS assay to identify small molecule agonists or antagonists of the thyroid stimulating hormone receptor (TSHR) signaling pathway - wild type cell line counter screen (AID 1259384; calls by dose curve). The procedure, abridged: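 Counter screen in untransfected Hek293: compounds (15-point titration, triplicate) plus phosphodiesterase inhibitor Ro20-1724 added after 18 h plating; 30 min RT. Intracellular cAMP via competitive d2/cryptate immunoassay, 1 h incubation.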

Assay [9] addresses Thyrotropin receptor (Homo sapiens) (UniProt P16473). The experiment in a line: qHTS assay to identify small molecule antagonists of the thyroid stimulating hormone receptor (TSHR) signaling pathway (AID 1259385; calls by dose curve; also: nearly all actives have a fitted effect of over 20% in size; also: potency is read from the fitted curve at half-maximal effect). The gist of the method:
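Antagonist mode: compound-treated TSHR-expressing HEK293 cells were stimulated with 1.5 ng/mL TSH (final) in presence of Ro20-1724 for 30 min at RT. HTRF cAMP detection after 1 h; each compound tested at 15 concentrations, triplicate.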

A short description of assay [10]: qHTS assay to identify small molecule agonists of the estrogen receptor alpha (ER-alpha) signaling pathway in the presence of an antagonist - cell viability counter screen (AID 1259386).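 Also: cells exposed to compounds for 22 h at 37 °C before the viability read; nearly all actives have a fitted effect of over 30% in size.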 Also: potency is read from the fitted curve at half-maximal effect. The gist of the method: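 VM7Luc4E2, stripped-serum pre-culture 5 d; 24hr plating; +ICI-182,780 10.0nM final; cpds 15 conc, 22hr, 37C/5% CO2; CellTiter-Fluor added at 21hr, fluorescence 1hr later.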

Assay [11] addresses Progesterone receptor (Homo sapiens) (UniProt P06401). Put plainly: qHTS assay to identify small molecule agonists of the progesterone receptor (PR) signaling pathway (AID 1346784; calls by dose curve; also: nearly all actives have a fitted effect of over 30% in size). The gist of the method: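 PR-UAS-bla HEK 293T cells carrying a UAS-driven beta-lactamase reporter were seeded in medium with 2% charcoal-stripped FBS, preincubated 6 hr at 37C, then exposed to compounds in DMSO for 16 hr; agonism was read by LiveBLAzer B/G FRET fluorescence.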

Assay [12] has the same target. Put plainly: qHTS assay to identify small molecule antagonists of the progesterone receptor (PR) signaling pathway (AID 1346795; active = well fitted inhibition curve with a large enough effect in the signal ratio in the repeat runs, not every such curve was filed as active; the % refers to the signal ratio; also: potency is read from the fitted curve at half-maximal effect). The gist of the method: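 PR-UAS-bla HEK293T cells carrying a UAS-driven beta-lactamase reporter were plated in medium with 2% charcoal-stripped FBS and rested 6 hr at 37C. Compounds were added with 1 nM R5020 (final) for 16 hr, then FRET substrate loaded 2 hr at room temperature.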

A short description of assay [13]: qHTS assay to identify small molecule antagonists of the progesterone receptor (PR) signaling pathway - cell viability counter screen (AID 1346798). Also: series mostly up to about 92 µM; nearly all actives have a fitted effect of over 50% in size. The gist of the method:
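PR-UAS-bla HEK293T cells in medium with 2% charcoal-stripped FBS were treated with compounds plus R5020 for 16 hr at 37C. Cell viability was then read by CellTiter-Glo luminescence after 30 min at room temperature in the same wells.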

Assay [14] is described as follows: qHTS assay to identify small molecule agonists of the progesterone receptor (PR) signaling pathway - cell viability counter screen (AID 1346799; calls by dose curve; also: nearly all actives have a fitted effect of over 45% in size). The procedure, abridged: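 PR-UAS-bla HEK293T cells, 3,000 per well in medium with 2% charcoal-stripped FBS, were preincubated 6 hr at 37C, then exposed to compounds for 16 hr; viability was read as CellTiter-Glo luminescence after 30 min at room temperature.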

Assay [15] is described as follows: qHTS assay to identify small molecule antagonists of the TGF-beta/Smad signaling pathway - cell viability counter screen (AID 1346824). Also: nearly all actives have a fitted effect of over 50% in size. The gist of the method: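 Cytotoxicity counter-screen run in the same wells as the beta-lactamase Smad reporter read: CellTiter-Glo luminescence after 30 min at room temperature. HEK 293T SBE-bla cells had 5 hr compound exposure at 37 C with TGF-beta1 (0.25 ng/mL stock).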

Assay [16] is described as follows: qHTS assay to identify small molecule agonists of the TGF-beta/Smad signaling pathway - cell viability counter screen (AID 1346829). Also: top concentration of the series differs between compounds; nearly all actives have a fitted effect of over 45% in size. The gist of the method:
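Tox21 qHTS format: SBE-bla HEK 293T cells treated with DMSO-dissolved compounds for 5 hr; CellTiter-Glo luminescence after 30 min at room temperature.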

Assay [17] deals with Thyrotropin-releasing hormone receptor (Homo sapiens) (UniProt P34981). The experiment in a line: qHTS assay to identify small molecule antagonists of the thyrotropin-releasing hormone receptor (TRHR) signaling pathway (AID 1346877; active = well fitted inhibition curve with a large enough effect in the repeat runs, not every such curve was filed as active; also: series mostly up to about 51 µM). The gist of the method:
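Intracellular calcium fluorescence, read kinetically every second over 3 min, reports TRH-evoked signalling in HEK293 cells carrying TRHR. Test compounds were added 5 min ahead of a 1 nM TRH challenge.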

Assay [18] shares this target. The experiment in a line: qHTS assay to identify small molecule agonists of the thyrotropin-releasing hormone receptor (TRHR) signaling pathway (AID 1346891; calls by dose curve; also: series mostly up to about 58 µM). The gist of the method:
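TRHR-expressing HEK293 cells were plated 18 h at 37 °C/5% CO2, loaded with calcium dye 2 h at 37 °C, then given compound in DMSO; fluorescence was read kinetically for 3 min at 1 s intervals.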

In assay [19] the target is Androgen receptor (Homo sapiens) (UniProt P10275). Put plainly: qHTS assay to identify small molecule agonists of the androgen receptor (AR) signaling pathway in the presence of an antagonist (AID 1259381; calls by dose curve; also: nearly all actives have a fitted effect of over 15% in size). The gist of the method:
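MDA-kb2 cells, 3,000/well, rested 5hr at 37C/0% CO2 → nilutamide 3.0uM final or buffer → compounds, 15 conc. → 16hr at 37C → ONE-Glo, 30min RT → luminescence.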

The nature of assay [20]: qHTS assay to identify small molecule agonists of the TGF-beta/Smad signaling pathway (AID 1346859; active = well fitted activation curve with a large enough effect in the signal ratio in the repeat runs, not every such curve was filed as active; the % refers to the signal ratio; also: series mostly up to about 77 µM). The gist of the method: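 HEK 293T cells stably carrying a beta-lactamase reporter driven by the Smad binding element were seeded overnight, exposed to DMSO-dissolved compounds for 5 hr at 37 C, 5% CO2, then loaded with FRET substrate for 2 hr at room temperature.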

Values joined by “and” are separate entries in the source; they are usually repeats but may differ in a detail not shown here. Equal values may be shown once. Inconclusive results are not listed. Some compounds were tested as several samples or in several runs, with calls that do not always agree. Active and inactive are the calls of the source. Unless noted, calls follow the shape of the dose curve; as a rule, active = well fitted curve in the direction sought with a large enough effect in the repeat runs; inconclusive = weak or mixed curves; inactive = no such curve, though single readings can be large; an effect the other way counts as inactive or inconclusive.

Thyrotropin receptor (Homo sapiens), sequence (P16473 whole entry, looked up): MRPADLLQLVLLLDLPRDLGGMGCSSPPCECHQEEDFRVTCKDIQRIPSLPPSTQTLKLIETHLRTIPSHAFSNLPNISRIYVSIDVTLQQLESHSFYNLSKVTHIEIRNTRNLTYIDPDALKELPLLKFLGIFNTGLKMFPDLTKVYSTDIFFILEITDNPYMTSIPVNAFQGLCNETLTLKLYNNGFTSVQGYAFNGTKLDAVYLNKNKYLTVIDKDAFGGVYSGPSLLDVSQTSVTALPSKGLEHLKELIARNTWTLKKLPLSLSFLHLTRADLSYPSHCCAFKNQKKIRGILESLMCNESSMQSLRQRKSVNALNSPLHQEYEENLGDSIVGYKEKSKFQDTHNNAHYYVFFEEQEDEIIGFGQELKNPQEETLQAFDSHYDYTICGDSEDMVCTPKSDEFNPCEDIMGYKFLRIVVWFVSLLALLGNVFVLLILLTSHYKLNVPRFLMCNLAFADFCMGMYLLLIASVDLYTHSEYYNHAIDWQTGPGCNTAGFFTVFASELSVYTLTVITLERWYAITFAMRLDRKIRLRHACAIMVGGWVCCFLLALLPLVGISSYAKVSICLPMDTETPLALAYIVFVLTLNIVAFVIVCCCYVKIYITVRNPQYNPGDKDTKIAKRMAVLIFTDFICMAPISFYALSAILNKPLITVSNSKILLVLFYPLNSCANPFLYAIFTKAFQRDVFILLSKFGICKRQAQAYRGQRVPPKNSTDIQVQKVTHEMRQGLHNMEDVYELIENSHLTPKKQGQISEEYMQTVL
Progesterone receptor (Homo sapiens), sequence (P06401 whole entry, looked up): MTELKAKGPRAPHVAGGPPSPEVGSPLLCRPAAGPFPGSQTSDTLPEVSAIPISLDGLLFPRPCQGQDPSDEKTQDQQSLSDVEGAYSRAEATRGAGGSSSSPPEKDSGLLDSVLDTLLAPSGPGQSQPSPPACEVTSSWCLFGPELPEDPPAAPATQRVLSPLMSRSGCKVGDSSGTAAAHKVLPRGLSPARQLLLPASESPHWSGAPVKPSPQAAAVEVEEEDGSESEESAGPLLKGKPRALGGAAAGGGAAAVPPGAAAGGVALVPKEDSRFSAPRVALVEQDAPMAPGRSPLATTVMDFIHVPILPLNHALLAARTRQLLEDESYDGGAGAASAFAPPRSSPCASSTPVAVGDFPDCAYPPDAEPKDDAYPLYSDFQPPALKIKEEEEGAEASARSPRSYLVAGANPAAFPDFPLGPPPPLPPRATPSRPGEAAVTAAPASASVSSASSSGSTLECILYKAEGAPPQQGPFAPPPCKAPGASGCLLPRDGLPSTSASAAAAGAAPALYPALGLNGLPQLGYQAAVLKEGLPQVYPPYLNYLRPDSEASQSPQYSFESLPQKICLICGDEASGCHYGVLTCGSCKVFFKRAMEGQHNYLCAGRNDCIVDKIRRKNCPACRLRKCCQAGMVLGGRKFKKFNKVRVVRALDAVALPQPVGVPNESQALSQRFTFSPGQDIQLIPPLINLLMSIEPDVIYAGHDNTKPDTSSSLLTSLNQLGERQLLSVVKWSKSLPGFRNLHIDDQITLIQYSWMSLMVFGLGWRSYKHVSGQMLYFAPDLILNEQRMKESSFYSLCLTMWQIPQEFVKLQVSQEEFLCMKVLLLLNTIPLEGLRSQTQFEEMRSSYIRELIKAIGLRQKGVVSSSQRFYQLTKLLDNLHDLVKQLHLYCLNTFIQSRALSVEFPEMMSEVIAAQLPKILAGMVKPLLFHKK
Estrogen receptor beta (Homo sapiens), sequence (Q92731 whole entry, looked up): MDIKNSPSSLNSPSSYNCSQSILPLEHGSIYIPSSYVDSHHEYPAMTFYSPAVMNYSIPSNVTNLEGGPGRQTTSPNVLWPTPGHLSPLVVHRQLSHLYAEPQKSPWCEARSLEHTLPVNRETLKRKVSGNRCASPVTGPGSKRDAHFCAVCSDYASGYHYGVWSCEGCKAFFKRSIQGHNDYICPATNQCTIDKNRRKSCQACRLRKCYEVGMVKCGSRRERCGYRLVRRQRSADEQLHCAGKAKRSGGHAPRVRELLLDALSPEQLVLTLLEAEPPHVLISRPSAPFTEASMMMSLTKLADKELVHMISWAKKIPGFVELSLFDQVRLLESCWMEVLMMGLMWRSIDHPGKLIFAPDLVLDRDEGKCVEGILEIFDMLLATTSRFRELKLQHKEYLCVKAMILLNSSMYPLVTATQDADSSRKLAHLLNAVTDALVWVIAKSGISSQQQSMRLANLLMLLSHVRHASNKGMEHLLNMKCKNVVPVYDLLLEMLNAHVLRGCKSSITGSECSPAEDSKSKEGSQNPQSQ
Androgen receptor (Homo sapiens), sequence (P10275 whole entry, looked up): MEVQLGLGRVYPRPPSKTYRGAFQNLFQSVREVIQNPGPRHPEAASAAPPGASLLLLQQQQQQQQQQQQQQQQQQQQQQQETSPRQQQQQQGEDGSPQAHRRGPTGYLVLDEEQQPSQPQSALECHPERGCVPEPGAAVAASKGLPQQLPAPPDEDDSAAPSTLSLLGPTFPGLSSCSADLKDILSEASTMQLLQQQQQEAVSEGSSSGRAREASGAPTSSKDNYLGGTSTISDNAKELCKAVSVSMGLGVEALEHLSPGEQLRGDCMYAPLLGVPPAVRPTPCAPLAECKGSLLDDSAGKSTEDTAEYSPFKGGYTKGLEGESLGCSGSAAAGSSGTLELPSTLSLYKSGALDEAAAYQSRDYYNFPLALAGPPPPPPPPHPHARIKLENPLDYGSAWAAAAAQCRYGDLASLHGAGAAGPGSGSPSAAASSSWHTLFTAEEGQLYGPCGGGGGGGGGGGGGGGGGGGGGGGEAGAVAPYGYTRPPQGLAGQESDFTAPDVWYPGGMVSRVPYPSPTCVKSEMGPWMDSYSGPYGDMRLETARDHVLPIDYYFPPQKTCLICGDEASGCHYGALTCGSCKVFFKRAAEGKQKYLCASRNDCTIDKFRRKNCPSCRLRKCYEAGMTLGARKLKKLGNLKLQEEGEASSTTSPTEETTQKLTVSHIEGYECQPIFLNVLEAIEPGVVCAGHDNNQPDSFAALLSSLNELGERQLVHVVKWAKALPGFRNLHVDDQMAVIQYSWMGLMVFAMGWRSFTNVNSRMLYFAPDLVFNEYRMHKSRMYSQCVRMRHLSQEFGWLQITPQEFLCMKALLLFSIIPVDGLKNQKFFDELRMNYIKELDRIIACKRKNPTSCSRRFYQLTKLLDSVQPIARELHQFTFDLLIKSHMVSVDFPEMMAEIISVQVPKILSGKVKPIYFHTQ
Thyrotropin-releasing hormone receptor (Homo sapiens), sequence (P34981 whole entry, looked up): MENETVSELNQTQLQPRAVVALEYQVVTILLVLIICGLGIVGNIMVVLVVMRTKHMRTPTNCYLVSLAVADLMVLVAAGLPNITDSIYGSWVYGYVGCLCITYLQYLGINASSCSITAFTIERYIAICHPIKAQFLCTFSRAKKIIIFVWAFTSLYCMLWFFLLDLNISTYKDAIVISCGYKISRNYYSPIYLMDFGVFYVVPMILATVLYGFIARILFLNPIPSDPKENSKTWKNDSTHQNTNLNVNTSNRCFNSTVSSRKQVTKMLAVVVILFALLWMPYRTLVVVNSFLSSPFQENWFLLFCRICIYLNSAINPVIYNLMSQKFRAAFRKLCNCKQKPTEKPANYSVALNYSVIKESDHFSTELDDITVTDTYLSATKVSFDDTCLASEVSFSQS

For `CCOC(=O)c1ccccc1N`, the Potency entry in assay [1], in assay [2], in assay [3], in assay [4], in [5] and in [6] was “inactive” in each case. The Potency entry in assay [7], in assay [8], in assay [9], in assay [10], in [11] and in assay [12] was “inactive” throughout. The Potency result in [13], in assay [14], in assay [15], in assay [16] and in [17] was “inactive” in each case.

For `CC(C)Nc1nc(Cl)nc(NC(C)C)n1`, the Potency in assay [1] is 768 nM (active). Also, the Potency entry in assay [2], in assay [3], in assay [4], in assay [5], in [6] and in assay [7] was “inactive” throughout. The Potency result in assay [8], in [9], in assay [10], in assay [11], in assay [12] and in assay [13] was “inactive” throughout. Also, the Potency result in assay [14], in assay [15], in [16] and in assay [17] was “inactive” throughout. The compound was classed as inactive in [18].

Consider `CC1=C(C(=O)Nc2ccccc2)SCCO1`, for which the Potency entry in [1], in [2], in assay [3], in assay [4], in assay [5] and in [6] was “inactive” in each case. The Potency entry in assay [7], in assay [8], in [9], in assay [10], in [11] and in assay [13] was “inactive” in each case. Further, the Potency entry in assay [14], in assay [15], in assay [16], in assay [20] and in assay [17] was “inactive” throughout. Besides, the outcome in assay [19] and in assay [18] was inactive.

For the compound `OCCOCCO`, in assay [1], the Potency was 4.46 µM (active) and inactive. Also, the Potency result in assay [2], in assay [3], in assay [4], in assay [5], in assay [6] and in [7] was “inactive” throughout. For the same compound, the Potency entry in assay [10], in assay [11], in [12], in [13], in assay [14] and in [15] was “inactive” in each case. In addition, the Potency result in assay [16] was “inactive”.

In the case of `N#Cc1nn(-c2c(Cl)cc(C(F)(F)F)cc2Cl)c(N)c1S(=O)C(F)(F)F` (stereo not drawn), the Potency result is “inactive and 29.8 µM (active)” in [1]; 23.7 µM (active) in [3]; 61.5 µM (active) and inactive in assay [4]; 21.8 µM (active) and 29.8 µM (active) in [10]. The Potency entry in [2], in [5], in assay [6], in assay [7], in assay [8] and in assay [9] was “inactive” throughout. Besides, the Potency result in assay [11], in assay [14], in assay [15], in assay [16], in assay [20] and in [17] was “inactive” each time. Further, in assay [19], the outcome was inactive.

Take `ClC(Cl)(Cl)c1ccccc1`: the Potency entry in assay [1], in assay [2], in assay [3], in assay [4], in [5] and in assay [6] was “inactive” throughout. The Potency entry in assay [7], in assay [8], in [9], in [10], in assay [11] and in assay [12] was “inactive” each time. Also, the Potency entry in assay [13], in [14], in assay [15] and in assay [16] was “inactive” each time.

Take `CC1(C)C(C(=O)OC(C#N)c2cccc(Oc3ccccc3)c2)C1(C)C` (stereo not drawn): the Potency in [1] is 13800 nM (active); in assay [3] it was 48.9 µM (active); in assay [9], 61.6 µM (active); in [12] it was 24.5 µM (active). Moreover, the Potency result in assay [2], in assay [4], in assay [5], in assay [6], in assay [7] and in assay [8] was “inactive” each time. In addition, the Potency entry in assay [10], in assay [11], in assay [13], in assay [15], in [16] and in [20] was “inactive” throughout. For the same compound, the Potency entry in [17] is “inactive”.
